Screens deposited in PubChem by several laboratories.
Rows were chosen to be rich in hits. Some 2.7% of all compounds tested hit in one or more screens of this group.
MITF TRPM1 inh – MITF TRPM1 promoter inhibition in SK-MEL-5 cells; hit rate 0.83% among 330,000; AID 488899; SK-MEL-5 TRPM1 promoter luciferase, 24 h; inhibition, % at 12.5 µM;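 active = mean inhibition across replicates of 60% or more, whatever share of single replicates reaches that level; inconclusive = some that reach 60%, reason not given; inactive = mean inhibition across replicates below 60%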
Peg3 prom inh-1 – reduces Peg3 promoter-driven luciferase expression in HeLa. HeLa PEG-Prom luciferase reporter, luminescence, overnight. inhibition, % at 20 µM. hit rate 1.7% among 360,000;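 active = inhibition of at least 50% at 20 µM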
KKLEB tox – reduces viability of KKLEB cystic fibrosis airway cells; KKLEB CF airway cells viability, ATPlite luminescence, overnight; active compounds read low; cells stimulated with P. aeruginosa culture filtrate; activity change (cytotoxicity), % at 5 µM; hit rate 0.36% among 360,000; AID 602141;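 active = corrected activity change at or below -50% at 5 µM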
HIF-2a inh – blocks HIF-2a reporter activity. 786-0 RCC cells HIF-2a reporter, luciferase luminescence, overnight. inhibition, % at 18.8 µM. hit rate 0.72% among 360,000. AID 624352;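 active = inhibition of the luminescence signal of 40% or more relative to plate controls, in a single-dose primary screen at 18.75 µM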
CF NFkB block – inhibitors of cystic fibrosis induced NF-kB. AID 588850. hit rate 0.86% among 360,000. inhibition, % at 5 µM. KKLEB NF-kB-GFP reporter, PAF-induced, GFP fluorescence overnight;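 active = at least 50% inhibition at 5 µM, scaled per plate between neutral and stimulator controls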;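 note: PAF is a Pseudomonas aeruginosa culture filtrate used as stimulus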
Shn3 inh set2 – inhibitors of Schnurri-3 3'UTR reporter in osteoblasts; Clone20 osteoblast Shn3 3'UTR firefly luciferase, 24 h; inhibition, % at 12.5 µM; hit rate 0.52% among 360,000;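 active = mean inhibition of at least 75% with every replicate also reaching 75%; inconclusive = mean inhibition at least 75% but some replicate below; inactive = mean inhibition below 75%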
Peg3 prom inh-2 – Peg3 promoter inhibition confirmation; shares compounds with Peg3 prom inh-1; HeLa PEG-Prom luciferase reporter, luminescence, overnight; inhibition, % at 20 µM; hit rate 84% among 1,300; AID 602417;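 active = at 20 µM dose, 40% or more inhibition averaged across four replicates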
Hits are given with their value; n = inactive; u = inconclusive; x = no result shown.

SMILES | MITF TRPM1 inh | Peg3 prom inh-1 | KKLEB tox | HIF-2a inh | CF NFkB block | Shn3 inh set2 | Peg3 prom inh-2
O=C(Nc1ccc2oc(-c3ccncc3)nc2c1)c1ccc([N+](=O)[O-])o1 | 72 | 102 | n | n | n | u | 98
CCN(CC)CCCN(Cc1cc2cc3c(cc2[nH]c1=O)OCO3)C(=S)Nc1ccccc1 | n | n | n | n | n | n | x
CC(C)CCCCCCCCCCCCC(=O)NCC(=O)NC1C(O)C(O)C(Nc2ncnc3nc[nH]c23)OC1C(O)CO (centres undefined) | 76.2 | 99.9 | n | 69.4 | 90.4 | 97.1 | 99.3
Cc1ccccc1OCC(=O)Nc1cccc(C(=O)O)c1 | 92 | 84 | n | 92 | n | n | 85
NCC(O)COCCC12CC3CC(CC(C3)C1)C2 (centres undefined) | n | n | n | n | n | n | x
CC(C)CN(C(=O)COC(=O)/C=C/c1ccc(Cl)c(Cl)c1)c1c(N)n(Cc2ccccc2)c(=O)[nH]c1=O | 100 | 89 | n | n | n | n | 44
COC(=O)C1CCN(CC(=O)Nc2ccc(C(=O)Nc3ccccc3OC)cc2)CC1 | n | n | n | n | n | n | x
O=C(COC(=O)c1ccccc1)NCCCCc1ccccc1 | x | n | n | n | n | n | x
CC(C)(C)c1ccc(OCCCNCc2ccccc2)cc1 | n | 112 | n | n | n | n | 61
COc1ccc(CC(N)c2csc(Nc3cc(Oc4ccccc4)ncn3)n2)cc1 (centres undefined) | x | n | n | n | n | n | x
CCc1cccc(CC)c1NC(=S)NCCc1c(C)[nH]c2ccc(C)cc12 | n | 69 | n | n | n | n | 85
COc1ccc(C2c3ccc4ccccc4c3Oc3ncn(CCCO)c(=N)c32)cc1 (centres undefined) | n | 65 | n | n | n | n | 86
N#Cc1c(-c2ccccc2)cc(-c2ccccc2)nc1SCCC(=O)O | n | n | n | n | n | n | x
CCc1ccc(NC(=O)CS(=O)CC(=O)Nc2ccc(-n3cnnn3)c(C)c2)cc1 (centres undefined) | n | n | n | n | n | n | x
Cc1nn(Cc2ccccc2)c2ncccc12 | n | n | n | n | n | n | x
C#CC[N+](C)(C)CCCCCCCC | n | n | n | n | n | n | x
Cc1ccc(NC(=O)CCC(=O)c2cccs2)c(Br)c1 | n | n | n | n | n | n | x
CCCc1c(C(=O)N/N=C/c2ccc(OCc3ccc(F)cc3)cc2)nnn1-c1nonc1N | x | n | n | n | n | n | x
COc1ccc(-c2c(-c3cc(OC)cc(OC)c3)n(C)c3ccc(-c4ccc(S(N)(=O)=O)cc4)cc23)cc1 | n | 53.1 | n | n | n | n | n
Cc1ccc(NC(=O)c2cccc(Oc3ccc([N+](=O)[O-])cc3)c2)c(C(=O)O)c1 | n | n | n | n | n | n | x
CCn1cc(/C=C(\NC(=O)c2ccccc2F)C(=O)NCCN2CCOCC2)c2ccccc21 | n | n | n | n | n | n | x
CCc1ccc(NC(=O)c2sc3nc4n(c(=O)c3c2C)CCC4)cc1 | n | n | n | n | n | n | x
CC(Oc1ccc(F)cc1F)C(=O)NNC(=S)NCC1CCCO1 (centres undefined) | n | n | n | n | n | n | x
Oc1ccc(-c2cn3ccccc3n2)cc1O | n | n | n | n | n | n | x
CCOC(=O)c1c(C)[nH]c(C(=O)OCC(=O)Nc2sccc2C(N)=O)c1C | n | 70 | n | n | n | n | 73
SMILES | MITF TRPM1 inh | Peg3 prom inh-1 | KKLEB tox | HIF-2a inh | CF NFkB block | Shn3 inh set2 | Peg3 prom inh-2
N/C(=N\OC(=O)c1ccc(Cl)cc1)c1ccccn1 | n | 78.3 | n | n | n | n | n
O=S(=O)(c1cccs1)N1CCN(c2ccnc3cc(Cl)ccc23)CC1 | n | 51 | n | n | n | n | 69
COc1cc2ccccc2cc1C(=O)N(CCN(C)C)c1nc2c(OC)ccc(OC)c2s1 | n | 66.3 | n | n | n | n | 66.7
CN=c1sc2c(n1C)C(=O)c1ccccc1C2=O | 93 | 88 | -67 | n | 82 | n | 91
C[C@H](CO)N1C[C@H](C)[C@H](CN(C)C(=O)Nc2ccc(F)cc2)OCc2cnnn2CCCC1=O | x | n | n | n | n | n | x
COc1ccc(-n2nc(C(=O)Nc3ccc(OC)c(OC)c3)c3c4ccccc4n(C)c3c2=O)cc1 | n | 61.6 | -59.7 | n | 64.3 | n | n
O=C1CC(NS(=O)(=O)c2cccnc2)CN1c1ccccc1 (centres undefined) | n | n | n | n | n | n | x
COc1ccc(C2c3ccc4ccccc4c3Oc3ncn(CCO)c(=N)c32)cc1OC (centres undefined) | n | 60 | n | n | n | n | 82
Cn1c(O)c(N=NC(=O)c2cc(-c3cccs3)nc3ccccc23)c2ccccc21 | n | n | n | n | n | n | x
COc1cccc(-c2cccc(-c3nc(C(=O)NCc4ccc(Oc5ccccc5)cc4)cc4c3[C@H](CCO)N(S(=O)C(C)(C)C)C4)c2)c1 (some centres undefined) | x | 73.1 | n | n | n | n | n
COc1cc(NC(=O)c2n[nH]c(=O)c3ccccc23)cc(OC)c1 | n | n | n | n | n | n | x
CN1CCN(CCNC(=O)c2ccc3nc(-c4ccc(F)cc4)c(-c4ccc(F)cc4)nc3c2)CC1 | 89 | 74 | n | n | n | n | 90
CCC(C(=O)NCc1ccc(F)cc1)N(Cc1cccs1)C(=O)c1snc(C(N)=O)c1N (centres undefined) | n | n | n | n | n | n | x
Cc1ccc(-c2cc(C(=O)Nc3nccs3)c3ccccc3n2)c(C)c1 | n | 91 | n | n | n | n | 61
O=C1[C@H]2[C@@H](c3ccc(Cl)cc3)N3C(=O)N(c4cccc(Cl)c4)C(=O)[C@@]3(Cc3ccccc3)[C@H]2C(=O)N1C1CCCCC1 | n | n | n | n | n | n | x
O=C(Nc1ccccc1)c1nc[nH]c1C(=O)NCCCCCCNC(=O)c1[nH]cnc1C(=O)Nc1ccccc1 | n | 61.6 | n | n | n | n | 56.8
COc1ccc(C(=O)NNC(=O)c2ccccn2)cc1 | 85.4 | 104.6 | n | 82.6 | n | n | 95.3
COc1ccc(NC2=NC(=S)N(c3ccccc3C)C23CCCCC3)cc1 | n | n | n | n | n | n | x
CN1CCN(c2ccc(NC(=O)N3CCc4ccccc43)cc2)CC1 | u | 57.6 | n | n | n | n | 50.9
CS(=O)(=O)N(CC(=O)NCc1ccncc1)c1ccc(F)c(Cl)c1 | n | n | n | n | n | n | x
N/C(=N\OC(=O)c1ccccc1)C(C(=O)NOC(=O)c1ccccc1)C1CCCCC1 (centres undefined) | n | 86 | n | n | n | n | 97
NC(C(=O)O)C1ON=C(Cl)C1O (centres undefined) | n | 59 | n | n | n | n | 62
Cc1nc2ccc(NC(=O)c3ccccc3)cc2s1 | n | n | n | n | n | n | x
CCn1c(C)nc2cc(C(=O)N/N=C/c3ccccc3)ccc21 | n | n | n | n | n | n | x
O=C(NCCN1CCC(n2c(=O)[nH]c3ccccc32)CC1)c1ccc(Cl)cc1Cl | x | x | x | n | x | x | x
Cc1ccc(C)c(S(=O)(=O)N2CCN(c3nc(-c4cccnc4)nc4ccccc34)CC2)c1 | n | 64 | n | n | n | n | 47
